Shown are actives, neighbours in structure and some others; about 18% of the full set was active somewhere.
KAT2A inh = GCN5L2 (KAT2A) acetyltransferase inhibition. 0.21% of 390,000 active. GCN5L2 HAT assay, ThioGlo1 CoA-SH fluorescence. Q92830. AID 504327. Potency, µM (doses to about 58.9 µM), for inactives: top-dose activity change, negative = inhibition, hits mostly inhibitors
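GCN5L2 (20 nM) in 50mM HEPES pH 7.5, 0.1mM EDTA, 0.01% Tween-20 preincubated 15 min with compounds at room temperature. Reaction started with H3(1-25) 75uM, acetyl-CoA 70uM, ThioGlo1 50uM; CoA-thiol fluorescence (Ex340/Em540) read at 0 and 20 min.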
TDP1 block = TDP1 (human) enzyme inhibition | Q9NUW8 | recombinant TDP1, AlphaScreen DNA substrate cleavage | Potency, µM (series often up to 130 µM), for inactives: top-dose activity change, negative = inhibition, usual class: inhibitors | 0.28% of 350,000 active | AID 485290; further: nearly all actives have a fitted effect of over 40% in size
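E. coli-derived human Tdp1, 1 nM final. Cpd preinc 15 min RT; substrate 15 nM final, 5 min RT; AS bead mix 10 ug/ml final, 10 min RT. Signal loss = tyrosine-FITC cleavage. No-enzyme wells = max signal.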
DT40 TDP1 no CPT = qHTS for Inhibitors of human tyrosyl-DNA phosphodiesterase 1 (TDP1): qHTS in cells in absence of CPT; DT40 Tdp1-/- hTDP1 cells, no CPT, ATP luminescence, 48 h; Potency, µM (top dose mostly 46.2 µM), inactives show top-dose activity change, negative = growth inhibition, hits mostly inhibitors; 15% of 420,000 active; AID 686978, 2013; further: nearly all actives have a fitted effect of over 55% in size
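Chicken DT40 Tdp1-/- cells complemented with human TDP1, screened without camptothecin (DMSO vehicle only), 400 cells/well. Compounds pin-transferred, cells incubated at 37 °C for at least 48 hr. Growth read as ATP-dependent luminescence (CellTiter-Glo, 30 min at RT).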
VDR inh = vitamin D3 receptor (human) inhibition. P11473. VDR-SRC2-3 peptide fluorescence polarization, 2 h. Potency, µM, for inactives: max response, negative = inhibition, actives largely listed as inhibitors. 0.93% of 400,000 active
Target sequence (P11473 whole entry, looked up): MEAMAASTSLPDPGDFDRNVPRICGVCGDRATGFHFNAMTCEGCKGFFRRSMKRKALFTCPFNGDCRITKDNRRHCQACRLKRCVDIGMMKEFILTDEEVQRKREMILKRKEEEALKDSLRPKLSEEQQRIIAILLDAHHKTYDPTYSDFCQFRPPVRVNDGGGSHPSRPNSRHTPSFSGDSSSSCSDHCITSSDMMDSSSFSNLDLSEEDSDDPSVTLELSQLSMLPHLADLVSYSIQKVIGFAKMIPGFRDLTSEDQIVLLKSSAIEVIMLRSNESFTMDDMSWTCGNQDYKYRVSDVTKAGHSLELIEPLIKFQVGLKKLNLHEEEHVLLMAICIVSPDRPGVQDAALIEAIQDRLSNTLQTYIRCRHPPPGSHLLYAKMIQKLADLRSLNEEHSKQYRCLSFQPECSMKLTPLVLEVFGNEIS
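Compounds are added to VDR with labelled SRC2-3 coactivator peptide and held 2 h at room temperature. Inhibition of the VDR–peptide interaction is then read as a change in fluorescence polarization.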
PLK1 PBD inh = inhibitors of human PLK1 polo-box domain binding | 2.8% of 360,000 active | Potency, µM, inactives show max response, negative = inhibition, usual class: inhibitors | AID 720504 | P53350 | Plk1 PBD binding of FITC phosphopeptide, fluorescence polarization; further: series mostly up to about 57 µM; nearly all actives have a fitted effect of over 65% in size
DT40 TDP1 CPT = growth inhibition of DT40 Tdp1-/-;hTDP1 cells with camptothecin (screen for TDP1 inhibitors) | chicken DT40 Tdp1-/-;hTDP1 cells + 20 nM CPT, ATP luminescence, 48 h | Potency, µM (doses to about 46.2 µM), without a hit: at the highest dose activity change, negative = growth inhibition, most hits filed as inhibitors | 12% of 420,000 active | AID 686979; further: nearly all actives have a fitted effect of over 55% in size
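Chicken DT40 Tdp1-/- cells complemented with human TDP1, 400 cells/well, exposed to compounds plus 20 nM camptothecin for at least 48 h at 37 C; viability read as ATP content by CellTiter-Glo luminescence.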
Active calls of the source: *; ? = inconclusive; / = no result given; [ ] = remark or other dose. The call rests on the fitted dose curve; in most records, active means well fitted curve in the direction sought with a large enough effect; inconclusive means small, poorly fitted or top-dose-only effect, or another doubt; inactive means no such curve, though single readings can be large; an effect the other way counts as inactive or inconclusive. On the % scale 0 is the no-effect control and ±100 the full control effect; potency means the concentration at half of the fitted maximal effect.

SMILES	KAT2A inh	TDP1 block	DT40 TDP1 no CPT	VDR inh	PLK1 PBD inh	DT40 TDP1 CPT
Cc1cc(C(=O)N2CCN(c3cc(Cl)ccc3C)CC2)on1	-14%	/	-21%	-26%	1%	-4%
O=C(c1cccc(F)c1F)N1CCOc2ccc(CN3CCC(Oc4cccnc4)CC3)cc2C1	/	/	?	/	/	-14%[9.04 µM]
COc1cc(C2Nc3cc(C)c(C)cc3NC3=C2C(=O)CC(C)(C)C3)ccc1OC(C)=O (centres undefined)	2%	3%	23%	-10%	3%	-20%
C#CCn1c(S(=O)(=O)Cc2ccccc2Cl)nc(-c2ccccc2)c1-c1ccccc1	-8%	3%	?	0%	-11%	18µM*
O=S(=O)(c1ccccc1)N1CCN(c2cccc(Cl)c2)CC1	-1%	/	-17%	8%	-1%	-6%
O=C(c1ccc(Cl)c(Cl)c1)N1CCN(c2ccccn2)CC1	2%	2%	-18%	-10%	-3%	7%
FC(F)(F)Oc1ccc(NC(=S)NCCCN2CCOCC2)cc1	-5%	3%	-26%	-7%	12µM*	-15%
Cc1ccc(-c2nc(N3CCCC(C)C3)c3ccccc3n2)cc1 (centres undefined)	-13%	/	?	7%	/	?
CCOc1ccc(S(=O)(=O)Nc2cc(NS(=O)(=O)c3ccc(OCC)cc3)cc(C(=O)O)c2)cc1	-27%	3.5µM*	9%	-17%	-29%	17%
Cc1ccc(S(=O)(=O)N2CCc3cc4c(cc3C2C)OCCCO4)cc1 (centres undefined)	?	-2%	?	1%	-13%	18µM*
Cc1cc(=O)c2c(C)ccc(C)c2[nH]1	0%	/	9.2µM*	8%	-9%	?
CC(NC(=O)C1CCOCC1)c1nnc2n1CCN(Cc1ccc3cccnc3c1)CC2 (centres undefined)	/	/	-4%	/	/	4%
c1ccc(Nc2ncnc3c2oc2ccccc23)cc1	/	/	?	19%	-2%	10µM*
CC(CCc1ccccc1)NC(=O)Cn1ncc2c3ccccc3n(Cc3ccccc3)c2c1=O (centres undefined)	3%	0%	?	2%	/	?
Cc1ccc(C(=O)C(C(=O)/C=C/c2ccccc2)=C2SCCCS2)cc1	-14%	8%	4.6µM*	-15%	3.4µM*	5.8µM*
C=CCN1C(=O)NC(c2ccc(OC)cc2)(C(F)(F)F)S/C1=C(\C#N)c1nnc(N2CCOCC2)n1-c1ccccc1 (centres undefined)	-9%	2%	-10%	-24%	?	13%
Clc1ccc(-c2nnc(SCc3nc4ccccc4[nH]3)o2)c(Cl)c1	2%	3%	9.2µM*	-10%	-8%	?
COc1cc(S(=O)(=O)NCc2cccnc2)c(OC)cc1Br	-10%	6%	9%	-7%	0%	6%
CCOc1ccc(C(=O)N(Cc2cc(OC)c(OC)c(OC)c2)c2ccccn2)cc1	-6%	-2%	21µM*	5%	/	15µM*
CCCOc1ccc(C2c3c(-c4ccccc4O)n[nH]c3C(=O)N2CCc2ccccc2)cc1OCC (centres undefined)	-2%	9%	13µM*	9%	/	12µM*
COC(=O)c1cc(NC(=O)c2ccccc2)c(=O)oc1C/C=N\OCc1ccc(Cl)cc1Cl	?	8%	?	6%	20%	-6%
CCCSC1=NC2(CCN(C(=O)NC3CCCCC3)CC2)N=C1c1ccccc1	-24%	-8%	-20%	-8%	/	-1%
Cc1cccn2cc(-c3ccc(S(=O)(=O)N4CCOCC4)cc3)nc12	-15%	0%	16µM*	-7%	2%	?
